From PubChem BioAssay (EPA / NIEHS) come the findings set out here.

Assay [1] is described as follows: ATG_TAL_CIS: Attagene CIS-FACTORIAL HepG2 Assay for human TAL Basal Promoter (AID 2282966; active = hit-call score of the fitted dose curve at least 0.9, where 1 is the maximum; inactive = score below 0.9;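 note: background control endpoint measuring basal TAL promoter reporter mRNA not a specific factor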). The conditions noted are these: HepG2 Attagene cis-factorial TAL promoter reporter; actives raise or lower the signal. In short, it runs like this:
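Steps: transfect HepG2 with multiple reporter transcription units; dose 24 h; isolate RNA, reverse-transcribe, PCR-amplify, label with 6-FAM, digest with HpaI; resolve by capillary electrophoresis. Bidirectional fitting against DMSO baseline.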

A short description of assay [2]: ATG_TGFb_CIS: Attagene CIS-FACTORIAL HepG2 Assay for human Transforming Growth Factor (TGF) (AID 2282967; active = hit-call score of the fitted dose curve at least 0.9, where 1 is the maximum; inactive = score below 0.9). The conditions noted are these: HepG2 Attagene CIS TGFb reporter, mRNA transcription; actives raise or lower the signal. In a few lines: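 Liver HepG2 line, cis-factorial reporter panel, 24 h dosing. Quantitation: RT-PCR products labeled with 6-FAM, cut with HpaI, resolved by capillary electrophoresis; DMSO-referenced bidirectional analysis.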

Assay [3] in a line: ATG_VDRE_CIS: Attagene CIS-FACTORIAL HepG2 Assay for human Vitamin D Receptor Element (VDRE) (AID 2282968; active = hit-call score of the fitted dose curve at least 0.9, where 1 is the maximum; inactive = score below 0.9). Conditions: HepG2 VDRE cis-reporter transcription, actives raise or lower the signal. In short, it runs like this:
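Cell-based multiplexed reporter format in human liver HepG2 cells, 24 h post-dose. Fluorescence from capillary electrophoresis of reporter cDNA gives the signal, with DMSO as negative control and baseline.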

For assay [4], the target named is Steroid hormone receptor ERR1 (Homo sapiens) (UniProt P11474). In words: ATG_ERRa_TRANS: Attagene TRANS-FACTORIAL HepG2 Assay for human Estrogen-Related Receptor alpha (ERRa) (AID 2282971). The conditions noted are these: HepG2 Attagene TRANS reporter, ERRa transactivation. In a few lines: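 Signal gain relative to DMSO for an ERRa-Gal4 chimeric receptor, read as reporter mRNA by RT-PCR/capillary electrophoresis. Human HepG2 liver cells, transient multiplex reporter transfection, 24 h chemical exposure.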

Assay [5] concerns the target X-box-binding protein 1 (Homo sapiens) (UniProt P17861). In words: ATG_Xbp1_CIS: Attagene CIS-FACTORIAL HepG2 Assay for human X-box Binding Protein 1 (XBP1) (AID 2282972; active = hit-call score of the fitted dose curve at least 0.9, where 1 is the maximum; inactive = score below 0.9). Conditions: HepG2 XBP1 cis-element reporter, Attagene multiplex; actives raise or lower the signal. In short, it runs like this: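 HepG2, transient MRTU transfection (cis-promoter driven), 24 h compound exposure. Total RNA → oligo(dT) RT → PCR → 6-FAM labeling → HpaI cut → CE. Bidirectional fit vs DMSO.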

Assay [6] in a line: ATG_M_19_TRANS: Attagene TRANS-FACTORIAL HepG2 Assay for M19 Transcription Factor (Internal Marker) (AID 2282974). Conditions: HepG2 Attagene TRANS-FACTORIAL M19 internal marker reporter. In a few lines: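 HepG2 cells transiently transfected with multiple GAL4-UAS reporter transcription units were exposed to chemicals for 24 h. Reporter mRNA was read by RT-PCR, 6-FAM primer extension, HpaI digestion and capillary electrophoresis; gain of signal fitted relative to DMSO.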

Assay [7] concerns the target Glucocorticoid receptor (Homo sapiens) (UniProt P04150). The experiment in a line: ATG_GR_TRANS: Attagene TRANS-FACTORIAL HepG2 Assay for human Glucocorticoid Receptor (GR) (AID 2282978).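 Note: activators score as hits since higher reporter transcript over DMSO is fitted.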 Conditions: HepG2 Attagene TRANS GR reporter, mRNA transcription. In short, it runs like this: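 HepG2 cells transiently transfected with multiplexed reporter units in which chimeric NR-GAL4 proteins drive GAL4-UAS reporters; 24 h compound exposure. Reporter mRNA measured by RT-PCR, 6-FAM labelling, HpaI digestion and capillary electrophoresis; gain-of-signal fitted versus DMSO.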

Assay [8] addresses Hepatocyte nuclear factor 4-alpha (Homo sapiens) (UniProt P41235). In words: ATG_HNF4a_TRANS: Attagene TRANS-FACTORIAL HepG2 Assay for human Hepatocyte Nuclear Factor 4 alpha (HNF4a) (AID 2282982). The conditions noted are these: HepG2 HNF4a transactivation reporter, mRNA readout. In short, it runs like this:
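Gain-of-signal mRNA induction, relative to DMSO vehicle, was read after 24 h compound treatment of HepG2 cells bearing transfected GAL4-UAS reporters. Detection used RT-PCR, 6-FAM primer extension and capillary electrophoresis.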

The nature of assay [9]: ATG_M_06_TRANS: Attagene TRANS-FACTORIAL HepG2 Assay for M06 Transcription Factor (Internal Marker) (AID 2282983). The conditions noted are these: HepG2 Attagene TRANS M06 internal marker reporter. In short, it runs like this: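 Internal-marker background readout from a multiplexed TRANS reporter system in HepG2; 24 h dosing; mRNA induction quantified by RT-PCR plus capillary electrophoresis fluorescence; DMSO as negative control and baseline.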

Assay [10] is described as follows: ATG_M_32_TRANS: Attagene TRANS-FACTORIAL HepG2 Assay for M32 Transcription Factor (Internal Marker) (AID 2282984).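 Note: transcript level of a background control reporter unit measured by RT-PCR and capillary electrophoresis.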 Conditions: HepG2 Attagene TRANS M32 internal marker reporter. In a few lines: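 Capillary electrophoresis of 6-FAM-labelled reporter fragments gives the signal; data fitted for gain over DMSO negative control. Source: HepG2 cells bearing transient multiple reporter transcription units, 24 h exposure.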

Assay [11] has as its target Transcriptional activator Myb (Homo sapiens) (UniProt P10242). In words: ATG_Myb_CIS: Attagene CIS-FACTORIAL HepG2 Assay for human Myeloblastosis (Myb) Proto-Oncogene Transcription Factor (AID 2282986; active = hit-call score of the fitted dose curve at least 0.9, where 1 is the maximum; inactive = score below 0.9). Conditions: HepG2 Attagene CIS-FACTORIAL Myb reporter transcription; actives raise or lower the signal. In a few lines:
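HepG2 cells were transiently transfected with cis-regulated multiple reporter transcription units reflecting endogenous Myb activity, then exposed to compound for 24 hours. Reporter mRNA was measured by RT-PCR with capillary electrophoresis; bidirectional fitting versus DMSO baseline.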

Assay [12] has as its target Nuclear respiratory factor 1 (Homo sapiens) (UniProt Q16656). The experiment in a line: ATG_NRF1_CIS: Attagene CIS-FACTORIAL HepG2 Assay for human Nuclear Respiratory Factor 1 (NRF1) Orphan Gene (AID 2282987; active = hit-call score of the fitted dose curve at least 0.9, where 1 is the maximum; inactive = score below 0.9). The conditions noted are these: HepG2 NRF1 cis-element reporter, Attagene multiplex; actives raise or lower the signal. In short, it runs like this:
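HepG2 cells transiently transfected with multiple reporter transcription units under cis-regulatory promoter control, so endogenous transcription-factor activity is read. After 24 h compound exposure, reporter mRNA quantified by RT-PCR, fluorescent labelling, HpaI digestion and capillary electrophoresis; bidirectional fitting versus DMSO.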

For assay [13], the target named is Estrogen receptor (Homo sapiens) (UniProt P03372). The experiment in a line: ATG_ERa_TRANS: Attagene TRANS-FACTORIAL HepG2 Assay for human Estrogen Receptor alpha (ERa) (AID 2282970). The conditions noted are these: HepG2 Attagene TRANS ERa GAL4 reporter, mRNA. In a few lines: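 Multiplexed cell-based reporter format in HepG2: chimeric ERa-Gal4 protein drives GAL4-UAS reporter transcription. Fluorescent reporter mRNA quantified by capillary electrophoresis 24 hours after dosing; endpoint fitted as signal gain against DMSO.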
Sequence of Estrogen receptor (Homo sapiens) (P03372 whole entry, looked up, the tested form may be a part): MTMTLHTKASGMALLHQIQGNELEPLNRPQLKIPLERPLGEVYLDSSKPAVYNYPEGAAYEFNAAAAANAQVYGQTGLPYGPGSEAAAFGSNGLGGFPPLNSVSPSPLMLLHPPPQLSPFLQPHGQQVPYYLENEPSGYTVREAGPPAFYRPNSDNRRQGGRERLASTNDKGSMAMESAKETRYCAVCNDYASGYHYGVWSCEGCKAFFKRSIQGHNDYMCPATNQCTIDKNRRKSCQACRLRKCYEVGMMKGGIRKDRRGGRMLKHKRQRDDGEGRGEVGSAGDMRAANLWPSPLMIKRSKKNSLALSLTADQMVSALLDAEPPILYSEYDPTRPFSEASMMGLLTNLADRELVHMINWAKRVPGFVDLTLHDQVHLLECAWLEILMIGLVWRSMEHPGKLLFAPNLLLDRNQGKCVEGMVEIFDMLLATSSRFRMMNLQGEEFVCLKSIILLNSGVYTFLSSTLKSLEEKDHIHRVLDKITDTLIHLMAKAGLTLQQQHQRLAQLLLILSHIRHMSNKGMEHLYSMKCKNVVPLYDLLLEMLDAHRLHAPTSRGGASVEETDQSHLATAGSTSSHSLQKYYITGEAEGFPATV

Assay [14] concerns the target Bile acid receptor (Homo sapiens) (UniProt Q96RI1). In words: ATG_FXR_TRANS: Attagene TRANS-FACTORIAL HepG2 Assay for Farnesoid X Receptor (FXR) (AID 2282979).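 Note: hits raise reporter mRNA above DMSO so AC50 marks FXR activation.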 The conditions noted are these: HepG2 Attagene TRANS FXR-GAL4 reporter transcription. In a few lines: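 After 24 h chemical treatment of transfected HepG2 cells, GAL4-UAS reporter transcripts driven by an exogenous FXR-GAL4 fusion were measured by RT-PCR and capillary electrophoresis. Increases over DMSO were fitted.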

Assay [15] addresses Oxysterols receptor LXR-alpha (Homo sapiens) (UniProt Q13133). The experiment in a line: ATG_LXRa_TRANS: Attagene TRANS-FACTORIAL HepG2 Assay for human Liver X Receptor alpha (LXRa) (AID 2282980). Conditions: HepG2 Attagene TRANS reporter, LXRa transactivation. In short, it runs like this:
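In this multiplexed TRANS system, compounds act on HepG2 cells carrying GAL4-UAS reporter units and a receptor-GAL4 fusion for 24 h. Induced reporter RNA is amplified, fluorescently labelled and sized by capillary electrophoresis, with DMSO as baseline.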

The target in assay [16] is Nuclear receptor subfamily 4 group A member 2 (Homo sapiens) (UniProt P43354). In words: ATG_NURR1_TRANS: Attagene TRANS-FACTORIAL HepG2 Assay for human Nuclear Receptor Related Protein 1 (NURR1) (AID 2282985). Conditions: HepG2 Attagene TRANS reporter, mRNA readout. In a few lines:
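HepG2 / transient MRTU transfection / 24 h compound exposure / RT-PCR + CE fluorescence of reporter mRNA / gain-of-signal vs DMSO.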

The target in assay [17] is Oxysterols receptor LXR-beta (Homo sapiens) (UniProt P55055). The experiment in a line: ATG_LXRb_TRANS: Attagene TRANS-FACTORIAL HepG2 Assay for human Liver X Receptor beta (LXRb) (AID 2282981). The conditions noted are these: HepG2 Attagene TRANS GAL4-LXRb reporter, mRNA. In short, it runs like this:
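Gain-of-signal mRNA reporter endpoint, DMSO as negative control. Transiently transfected HepG2 cells carrying the NR-Gal4 chimera and GAL4-UAS reporter units were treated 24 h; transcripts quantified by RT-PCR and capillary electrophoresis fluorescence.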

A short description of assay [18]: ATG_GAL4_TRANS: Attagene TRANS-FACTORIAL HepG2 Assay for GAL4 (Internal Marker) (AID 2282976). Conditions: HepG2 Attagene TRANS GAL4 internal marker reporter. In a few lines:
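Liver HepG2 line bearing multiplexed GAL4-UAS reporter constructs; 24 h chemical treatment. Transcripts were quantified as fluorescent fragments on capillary electrophoresis after RT-PCR and HpaI cut, with activity fitted upward from DMSO.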

Records with an inconclusive call do not appear. Calls of active or inactive are those of the source. Rule for the calls, unless noted: active = hit-call score of the fitted dose curve at least 0.9, where 1 is the maximum; inconclusive = response in the unintended direction; inactive = score below 0.9.

Sequence of Oxysterols receptor LXR-alpha (Homo sapiens) (Q13133 whole entry, looked up, the tested form may be a part): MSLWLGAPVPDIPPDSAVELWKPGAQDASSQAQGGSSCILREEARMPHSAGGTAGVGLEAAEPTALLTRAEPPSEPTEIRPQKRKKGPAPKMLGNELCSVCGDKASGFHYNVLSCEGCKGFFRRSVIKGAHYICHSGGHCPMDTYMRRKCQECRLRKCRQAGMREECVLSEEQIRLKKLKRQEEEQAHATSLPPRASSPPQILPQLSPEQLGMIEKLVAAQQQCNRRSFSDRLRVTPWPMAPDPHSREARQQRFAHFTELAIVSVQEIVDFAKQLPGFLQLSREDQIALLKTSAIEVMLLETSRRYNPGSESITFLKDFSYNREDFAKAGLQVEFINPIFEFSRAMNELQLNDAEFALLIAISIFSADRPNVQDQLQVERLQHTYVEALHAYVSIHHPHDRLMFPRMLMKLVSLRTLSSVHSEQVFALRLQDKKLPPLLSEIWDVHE
Sequence of X-box-binding protein 1 (Homo sapiens) (P17861 whole entry, looked up): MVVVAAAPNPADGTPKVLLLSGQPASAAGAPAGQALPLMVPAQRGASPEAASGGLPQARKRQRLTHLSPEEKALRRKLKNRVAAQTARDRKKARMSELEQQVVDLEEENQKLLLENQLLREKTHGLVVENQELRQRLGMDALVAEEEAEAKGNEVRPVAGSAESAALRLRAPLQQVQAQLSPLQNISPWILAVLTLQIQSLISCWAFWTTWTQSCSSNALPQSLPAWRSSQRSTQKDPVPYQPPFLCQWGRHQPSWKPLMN
Sequence of Transcriptional activator Myb (Homo sapiens) (P10242 whole entry, looked up): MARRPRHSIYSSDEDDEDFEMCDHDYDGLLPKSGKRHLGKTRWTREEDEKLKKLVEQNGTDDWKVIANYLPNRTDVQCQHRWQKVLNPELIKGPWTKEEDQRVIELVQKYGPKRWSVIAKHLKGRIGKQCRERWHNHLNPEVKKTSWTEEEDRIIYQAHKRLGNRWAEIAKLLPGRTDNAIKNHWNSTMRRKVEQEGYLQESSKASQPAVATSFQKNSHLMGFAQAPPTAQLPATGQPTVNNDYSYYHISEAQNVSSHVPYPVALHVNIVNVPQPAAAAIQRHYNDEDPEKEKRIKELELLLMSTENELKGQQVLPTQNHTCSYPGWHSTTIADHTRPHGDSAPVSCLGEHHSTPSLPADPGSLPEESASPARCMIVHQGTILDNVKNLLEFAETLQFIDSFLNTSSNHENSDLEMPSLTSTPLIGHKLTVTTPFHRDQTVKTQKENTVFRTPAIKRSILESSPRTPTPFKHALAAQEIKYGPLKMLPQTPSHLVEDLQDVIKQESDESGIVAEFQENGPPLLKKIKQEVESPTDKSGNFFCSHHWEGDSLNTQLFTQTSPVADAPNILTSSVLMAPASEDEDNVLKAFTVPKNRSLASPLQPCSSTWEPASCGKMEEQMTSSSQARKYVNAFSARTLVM
Sequence of Nuclear respiratory factor 1 (Homo sapiens) (Q16656 whole entry, looked up): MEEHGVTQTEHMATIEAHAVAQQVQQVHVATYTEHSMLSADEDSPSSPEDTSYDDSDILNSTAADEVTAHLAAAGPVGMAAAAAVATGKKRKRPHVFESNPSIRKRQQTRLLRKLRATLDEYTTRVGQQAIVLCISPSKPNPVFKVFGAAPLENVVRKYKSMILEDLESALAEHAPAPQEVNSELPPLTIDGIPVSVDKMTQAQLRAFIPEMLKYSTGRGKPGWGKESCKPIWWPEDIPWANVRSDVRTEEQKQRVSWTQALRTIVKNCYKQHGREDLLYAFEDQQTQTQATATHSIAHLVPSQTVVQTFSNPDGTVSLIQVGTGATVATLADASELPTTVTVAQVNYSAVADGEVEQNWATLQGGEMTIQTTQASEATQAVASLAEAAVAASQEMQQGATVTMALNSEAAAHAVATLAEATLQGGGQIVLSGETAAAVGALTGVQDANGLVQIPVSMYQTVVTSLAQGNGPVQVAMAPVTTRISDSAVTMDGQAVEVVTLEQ
Sequence of Nuclear receptor subfamily 4 group A member 2 (Homo sapiens) (P43354 whole entry, looked up): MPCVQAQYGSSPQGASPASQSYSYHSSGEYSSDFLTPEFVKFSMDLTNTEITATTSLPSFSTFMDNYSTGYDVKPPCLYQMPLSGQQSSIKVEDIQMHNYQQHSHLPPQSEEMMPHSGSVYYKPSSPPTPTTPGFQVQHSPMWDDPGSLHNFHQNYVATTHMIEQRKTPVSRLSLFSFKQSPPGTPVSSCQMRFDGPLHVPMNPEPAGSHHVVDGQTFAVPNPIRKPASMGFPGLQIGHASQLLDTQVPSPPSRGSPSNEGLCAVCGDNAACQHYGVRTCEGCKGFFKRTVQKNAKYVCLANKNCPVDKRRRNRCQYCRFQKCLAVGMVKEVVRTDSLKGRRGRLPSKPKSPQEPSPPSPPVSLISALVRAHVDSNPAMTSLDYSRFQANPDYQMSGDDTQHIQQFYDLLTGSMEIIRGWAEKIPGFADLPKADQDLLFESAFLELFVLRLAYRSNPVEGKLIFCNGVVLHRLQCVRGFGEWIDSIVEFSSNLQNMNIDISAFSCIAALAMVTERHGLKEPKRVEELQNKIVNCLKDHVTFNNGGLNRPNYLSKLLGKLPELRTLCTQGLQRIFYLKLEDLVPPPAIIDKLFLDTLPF
Sequence of Hepatocyte nuclear factor 4-alpha (Homo sapiens) (P41235 whole entry, looked up, the tested form may be a part): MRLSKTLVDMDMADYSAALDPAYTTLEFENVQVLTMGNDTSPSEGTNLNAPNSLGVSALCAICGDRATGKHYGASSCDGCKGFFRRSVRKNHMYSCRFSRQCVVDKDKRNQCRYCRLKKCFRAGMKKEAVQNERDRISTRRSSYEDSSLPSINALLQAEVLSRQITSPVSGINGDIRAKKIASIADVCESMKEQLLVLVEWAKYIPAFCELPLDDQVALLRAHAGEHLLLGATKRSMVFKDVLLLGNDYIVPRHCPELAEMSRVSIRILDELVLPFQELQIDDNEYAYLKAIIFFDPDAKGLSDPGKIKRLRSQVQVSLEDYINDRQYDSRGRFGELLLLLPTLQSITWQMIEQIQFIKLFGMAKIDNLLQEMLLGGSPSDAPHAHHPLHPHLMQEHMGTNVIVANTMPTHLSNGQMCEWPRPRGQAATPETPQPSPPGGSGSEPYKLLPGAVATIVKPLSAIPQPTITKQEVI
Sequence of Glucocorticoid receptor (Homo sapiens) (P04150 whole entry, looked up, the tested form may be a part): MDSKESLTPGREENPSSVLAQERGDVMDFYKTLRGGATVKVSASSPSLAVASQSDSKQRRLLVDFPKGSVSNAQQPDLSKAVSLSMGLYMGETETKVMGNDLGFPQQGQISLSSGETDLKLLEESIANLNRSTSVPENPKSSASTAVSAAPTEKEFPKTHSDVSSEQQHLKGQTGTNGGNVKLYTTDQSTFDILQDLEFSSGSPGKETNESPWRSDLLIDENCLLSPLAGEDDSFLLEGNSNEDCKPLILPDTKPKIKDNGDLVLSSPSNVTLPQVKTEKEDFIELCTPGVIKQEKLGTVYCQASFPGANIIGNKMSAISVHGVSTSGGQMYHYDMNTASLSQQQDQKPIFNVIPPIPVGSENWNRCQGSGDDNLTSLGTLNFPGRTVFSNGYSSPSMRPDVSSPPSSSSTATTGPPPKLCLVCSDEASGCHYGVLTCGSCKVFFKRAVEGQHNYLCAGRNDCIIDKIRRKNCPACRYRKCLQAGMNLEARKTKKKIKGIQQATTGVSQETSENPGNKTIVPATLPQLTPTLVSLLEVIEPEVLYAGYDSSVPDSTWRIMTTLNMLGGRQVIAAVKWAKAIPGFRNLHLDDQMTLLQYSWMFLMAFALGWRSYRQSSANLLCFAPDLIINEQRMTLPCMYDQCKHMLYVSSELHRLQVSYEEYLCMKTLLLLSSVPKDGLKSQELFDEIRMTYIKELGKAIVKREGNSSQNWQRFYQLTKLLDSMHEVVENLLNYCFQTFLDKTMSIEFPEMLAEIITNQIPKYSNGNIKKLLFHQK
Sequence of Oxysterols receptor LXR-beta (Homo sapiens) (P55055 whole entry, looked up, the tested form may be a part): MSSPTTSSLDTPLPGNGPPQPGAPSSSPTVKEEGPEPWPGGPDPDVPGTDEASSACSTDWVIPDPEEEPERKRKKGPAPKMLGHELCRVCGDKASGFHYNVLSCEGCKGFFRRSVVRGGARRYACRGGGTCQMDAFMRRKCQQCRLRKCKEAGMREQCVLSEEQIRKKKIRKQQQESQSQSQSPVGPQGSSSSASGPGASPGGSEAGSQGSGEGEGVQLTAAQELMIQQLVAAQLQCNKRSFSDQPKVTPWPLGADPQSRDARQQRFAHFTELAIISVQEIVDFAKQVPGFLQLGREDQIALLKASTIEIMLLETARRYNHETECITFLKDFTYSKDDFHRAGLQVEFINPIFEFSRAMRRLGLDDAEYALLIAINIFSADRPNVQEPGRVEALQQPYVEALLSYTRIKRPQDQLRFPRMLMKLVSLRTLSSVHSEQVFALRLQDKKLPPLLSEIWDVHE

What is called AC50 is the concentration giving half of the maximal activity seen. Regarding `CC(C)C(=O)C(C)C`, the compound was classed as inactive in assay [1], in assay [2], in assay [4], in assay [6], in assay [7] and in assay [8]. The outcome in assay [9], in assay [10], in assay [11] and in [12] was inactive. Further, the half-maximal activity concentration (AC50) in assay [3] was 55.2 µM (active); in [5] it was 34.7 µM (active).

In the case of `O=S(=O)(O)c1ccccc1C=Cc1ccc(-c2ccc(C=Cc3ccccc3S(=O)(=O)O)cc2)cc1`, the concentration at half-maximal activity (AC50) in [1] is 32.4 µM (active); in assay [2], 57.8 µM (active). The call in assay [3], in assay [13], in assay [6], in [7], in [14] and in [15] was inactive. Also, the result in assay [10], in [16], in assay [11] and in assay [12] was inactive.

With `COc1c2ccoc2cc2oc(=O)ccc12`, the compound was called inactive in assay [1], in [2], in assay [3], in assay [13], in assay [5] and in [17]. Also, the compound was called inactive in assay [8], in [9], in assay [16], in [11] and in assay [12].

Regarding `CCCCCC(C)O` (stereo not given), the result in assay [1], in [2], in assay [3], in [13], in assay [18] and in assay [15] was inactive. In addition, the compound was called inactive in assay [17], in [8], in assay [9], in assay [11] and in [12].

For the compound `C[Si](C)O[Si](C)(C)O[Si](C)(C)O[Si](C)C`, the compound was called inactive in [1], in assay [2], in assay [3], in [18], in assay [7] and in assay [17]. Also, the outcome in [9], in assay [10], in assay [16], in [11] and in assay [12] was inactive. Moreover, the AC50 in [13] was 30.3 µM (active).

As for `CC/C=C\C/C=C\C/C=C\CCCCCCCC(=O)O`, the call in assay [1], in [2], in assay [13], in assay [14], in assay [15] and in assay [17] was inactive. The compound was called inactive in [9], in [10], in [11] and in assay [12]. For the same compound, the AC50 in assay [3] was 62.7 µM (active); in [5], 160 µM (active).
